Assay results from PubChem BioAssay AID504799 (The Scripps Research Institute Molecular Screening Center, 2011).
Some of the results follow. Values without a mark were called inactive. Calls of active or inactive are those of the source.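 The calls were made as follows: active = mean activation over triplicate runs exceeds the adjusted cutoff derived for the parent primary screen (cut at about 19% in these data); inactive = the rest.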

test: FP signal interference without PKA proteins, confirmation, artefact control for PKA-R1A activator project, biochemical, fluorescence polarization, triplicate (AID 504799); settings: Cy5-IP20 peptide alone, fluorescence polarization artifact counterscreen; at 11.4 µM; active compounds read high;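 also: no PKA protein present so any polarization rise reflects compound interference; 0% = tracer peptide mix alone and 100% = mix with added PKA catalytic subunit; higher means stronger polarization artifact and likely false positive in parent screen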

Row | SMILES | activation
1 | O=C(Nc1ccc2c(c1)[C@@H]1C[C@@H](CC(=O)N3CCCCC3)O[C@@H](CO)[C@@H]1O2)NC1CCCCC1 | 3.18%
2 | Cc1ccc2nc3c(cc(C(=O)NCCc4ccccc4)c(=N)n3CC3CCCO3)c(=O)n2c1 (stereo not given) | 4%
3 | CCC(Oc1ccccc1C)C(=O)Nc1ccc(S(=O)(=O)Nc2cc(C)on2)cc1 (stereo not given) | 2.96%
4 | COc1ccccc1N1CC(C(=O)Nc2nnc(SCC(=O)NC(C)C)s2)CC1=O (stereo not given) | -0.21%
5 | CN(C(=O)CSc1nnc(Nc2ccccc2)s1)C1CCS(=O)(=O)C1 (stereo not given) | 0.22%
6 | CCOc1cc(C(=O)Nc2c(C)ccc3nsnc23)cc(OCC)c1OCC | 3.5%
7 | N#Cc1ccccc1CN1C(=O)S/C(=C/c2cccn2-c2cccc(C(=O)O)c2)C1=O | 19.3% (active)
8 | CCCC(=O)Nc1ncnc2c1ncn2[C@@H]1O[C@@H]2OP(=O)(O)OC[C@H]2[C@H]1OC(=O)CCC | 0.15%
9 | COc1ccc(NC(=O)c2ccc(C#CC(C)(C)O)cc2)cc1 | -2.01%
10 | COc1ccc(CNc2nnnn2C)cc1 | 3.5%
